# Source: PubChem BioAssay (The Scripps Research Institute Molecular Screening Center)
# An excerpt weighted towards active compounds, which were near 3.4% of everything screened.
# TEAD-YAP inh = TEAD-YAP interaction inhibition | HEK-TIYL cells, TEAD-Gal4/YAP UAS-luciferase luminescence | inhibition, % at 9.12 µM | 640,000 tested, 1.4% active | AID 1259422; in the data active means inhibition above about 32%;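 further: 0% = median of test compound wells and 100% = reference inhibitor wells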
# MITF inh = inhibitors of human MITF; O75030; AlphaScreen MITF homodimerization, bead proximity signal; inhibition, % at 2.6 µM; 650,000 tested, 0.91% active; AID 1259374; in the data active means inhibition above about 50%;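 further: 0% = vehicle wells with protein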
# GPR151 ag = human GPR151 activation; Q8TDV0; PathHunter beta-arrestin GPR151 cells, luminescence; activation, % at 11.2 µM; 650,000 tested, 1% active; AID 1508602; in the data active means activation above about 4.9%;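 further: 0% = median of compound wells and 100% = cells with positive control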
# Target sequence (Q8TDV0 whole entry, looked up): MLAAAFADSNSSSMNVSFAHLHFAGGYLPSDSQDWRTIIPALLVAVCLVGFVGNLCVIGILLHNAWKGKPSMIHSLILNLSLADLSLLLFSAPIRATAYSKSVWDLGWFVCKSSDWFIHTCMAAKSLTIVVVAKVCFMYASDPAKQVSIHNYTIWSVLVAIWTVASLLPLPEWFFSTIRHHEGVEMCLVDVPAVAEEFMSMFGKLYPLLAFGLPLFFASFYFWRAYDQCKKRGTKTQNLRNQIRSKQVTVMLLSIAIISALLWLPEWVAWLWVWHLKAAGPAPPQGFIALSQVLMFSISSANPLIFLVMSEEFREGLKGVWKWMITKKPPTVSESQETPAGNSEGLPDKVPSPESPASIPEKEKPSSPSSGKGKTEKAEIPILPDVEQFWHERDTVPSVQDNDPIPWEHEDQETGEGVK
# FBW7 activator = activators of human E3 ligase FBW7; AlphaScreen FBW7–phospho-cyclin E peptide binding, activator screen; normalized activity (activation), % at 26.1 µM; 650,000 tested, 0.13% active; AID 1259310; in the data active means normalized activity above about 1.9%;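 further: purified mutant Fbw7 with reduced substrate affinity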
# Active calls of the source: *.
SMILES,TEAD-YAP inh,MITF inh,GPR151 ag,FBW7 activator
CC(=O)Nc1ccc(Nc2cc(C)nc(Nc3nccc4ccccc34)n2)cc1,65*,4,4,0
COc1cccc(CNCCC2CCC(=O)N2Cc2cnn(-c3cccc(OC)c3)c2)c1 (stereo not given),-3,4,0,0
CCN1C=C/C(=C/C=c2/s/c(=C\c3sc(-c4ccccc4)c(-c4ccccc4)[n+]3CC)n(CC)c2=O)c2ccccc21,8,-58,-1,2.0*
COc1cccc(/C=N/NC(=O)C(=O)NC(C)c2ccccc2)c1O (stereo not given),10,50,2,-2
Cc1oc(C(=O)N2CCCC(c3[nH]ncc3-c3ccncc3)C2)cc1CN1CCOCC1 (stereo not given),5,3,0,0
COc1ccc2oc(=O)c(C(=O)Nc3cccc(Cl)c3)cc2c1,-11,-2,0,0
Cc1cc(C)c(C(=O)/C=C/c2ccncc2)c(=O)[nH]1,32,-13,0,0
O=C(Nc1cccc(Cl)c1)c1ccc(Cl)c([N+](=O)[O-])c1,45*,27,-1,0
COc1ccc(/C=C(\C#N)C(=O)Nc2ccc([N+](=O)[O-])cc2C(F)(F)F)cc1,10,3,0,0
CCOc1ccc2nc(NC(=O)NC(=O)C(F)(F)F)sc2c1,63*,-4,-2,0
CCOc1ccc(NC(=O)Cn2cc(C(=O)c3ccccc3)c(=O)c3cc(Cl)ccc32)cc1,3,6,-1,2.7*
CCC(O)C1CCN(C(=O)c2cc(COc3ccc4ncccc4c3)on2)CC1 (stereo not given),50*,-2,1,0
O=C(/C=C/Nc1ccc(Br)cc1F)c1ccccc1,84*,-3,-2,0
CC1=C(C(=O)OC2CCCCC2)C(c2ccc(F)cc2)C2=C(CC(c3ccccc3)CC2=O)N1 (stereo not given),9,14,0,1.9*
CCOc1cc(C(=O)Nc2ccc(-c3ccn[nH]3)cc2)cc(OCC)c1OCC,51*,12,-1,0
COc1ccc(C2/C(=C(\O)c3ccc(Cl)cc3)C(=O)C(=O)N2c2nc3ccccc3s2)c(OC)c1 (stereo not given),41*,-1,-1,0
Cc1cc(C(=O)N/N=C(\CCC(=O)O)c2cccs2)c2ccccc2n1,51*,11,0,0
CC(=O)Cc1ccc(-c2ccccc2)cc1,-3,-2,-1,0
O=C(/C=C/c1ccccc1)N1CCN(Cc2nc(-c3ccc(F)cc3)cs2)CC1,39*,10,0,0
Cc1nc(SCC(=O)Nc2nc3ccccc3s2)c(C#N)c(C)c1C,95*,-4,3,0
CC(O)CNCC(O)COc1cc(Cl)ccc1Cl (stereo not given),-3,-8,0,0
O=C(O)Cc1ccc(Nc2nccc(-c3ccccc3)n2)cc1,53*,17,0,0
COc1ccc(CCNc2nc(Nc3ccc(N4CCOCC4)cc3)nc3c2ncn3-c2ccsc2)cc1,62*,17,1,0
COc1ccc(C/C(C)=N/N=C(N)N)cc1,8,-7,0,0
Cc1c(C(=O)OCCOC(C)C)[nH]c2c1C(=O)CC(c1ccccc1)C2 (stereo not given),48*,11,1,0
SMILES,TEAD-YAP inh,MITF inh,GPR151 ag,FBW7 activator
O=c1cc(CSc2nc(Nc3ccc(F)c(F)c3)c3ccccc3n2)nc2ccccn12,-5,-4,0,0
CC(C(=O)Nc1ccccn1)N1Cc2ccccc2C1=O (stereo not given),48*,-5,0,0
CCOC(=O)c1c(N)sc2c1CCC/C2=N\O,53*,6,-1,0
COc1ccc(C)cc1Nc1ccnc2c1c(=O)n(C)c(=O)n2C,2,4,0,0
Fc1ccc(OCCCN2CCNCC2)cc1,1,37,-1,0
O=c1c2sc(=S)n(-c3ccccc3)c2nc(SCc2nc3ccccc3[nH]2)n1-c1ccccc1,33*,-7,-2,0
CC(C)(C)c1ccc(-c2nc(-c3ccc(Br)cc3)no2)cc1,-10,-3,-1,0
N#Cc1c(NC(=O)C2CC2)sc2c1CCC2,-15,-4,-1,0
Cc1ccc(C(=O)Nc2nnc(SCC(=O)Nc3ccc(F)c([N+](=O)[O-])c3)s2)cc1,83*,-3,1,0
O=c1[nH]c2nonc2nc1Nc1ccccc1O,-3,10,1,0
Cc1cc2ccccc2n2c(=O)n(CC(=O)N(C(C)C)C(C)C)nc12,4,3,-1,0
